Assay results from PMC7826789 (International Journal of Molecular Sciences, 2021).

Assays:
Details in all cases: Compound Concentration (nM):1000
AMPK-alpha1 = tested on: T1, AMPK-alpha1
T1 construct: gene PRKAA1

AMPK-alpha2 = tested on: T2, AMPK-alpha2
T2 construct: gene PRKAA2

ANKK1 = tested on: ANKK1
ARK5 = tested on: T3, ARK5
T3 construct: gene NUAK1

ASK1 = tested on: T4, ASK1
T4 construct: gene MAP3K5

ASK2 = tested on: T5, ASK2
T5 construct: gene MAP3K6

AURKA = tested on: AURKA
AURKB = tested on: AURKB
AURKC = tested on: AURKC
AXL = tested on: AXL
BIKE = tested on: T6, BIKE
T6 construct: gene BMP2K

BLK = tested on: BLK
BMPR1A = tested on: BMPR1A
BMPR1B = tested on: BMPR1B
BMPR2 = tested on: BMPR2
BMX = tested on: BMX
BRAF(V600E) = tested on: BRAF(V600E)
BRAF = tested on: BRAF
BRK = tested on: T7, BRK
T7 construct: gene PTK6

BRSK1 = tested on: BRSK1
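Note: KINOMEscan scanMAX binding as percent activity remaining versus control; lower means stronger binding.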

Compound | Percent Control (AMPK-alpha1) [%] | Percent Control (AMPK-alpha2) [%] | Percent Control (ANKK1) [%] | Percent Control (ARK5) [%] | Percent Control (ASK1) [%] | Percent Control (ASK2) [%] | Percent Control (AURKA) [%] | Percent Control (AURKB) [%] | Percent Control (AURKC) [%] | Percent Control (AXL) [%] | Percent Control (BIKE) [%] | Percent Control (BLK) [%] | Percent Control (BMPR1A) [%] | Percent Control (BMPR1B) [%] | Percent Control (BMPR2) [%] | Percent Control (BMX) [%] | Percent Control (BRAF(V600E)) [%] | Percent Control (BRAF) [%] | Percent Control (BRK) [%] | Percent Control (BRSK1) [%]
COc1cc(C)c(N(C)C(=O)CN(C)C)cc1Nc1nc(Nc2cccc(F)c2C(N)=O)c2cc[nH]c2n1 [GSK2219385] | 100 | 100 | 94 | 86 | 100 | 70 | 85 | 93 | 90 | 76 | 77 | 100 | 93 | 95 | 91 | 92 | 82 | 72 | 100 | 100
CCS(=O)(=O)c1ccc(OC)c(Nc2ncc(-c3cccc(OC)c3)o2)c1 [GW580509X] | 100 | 100 | 95 | 100 | 100 | 85 | 88 | 83 | 100 | 95 | 100 | 21 | 100 | 45 | 100 | 100 | 78 | 86 | 100 | 100
NS(=O)(=O)c1ccc(N/N=C2\C(=O)Nc3ccc(-c4cnco4)cc32)cc1 [GW276655] | 95 | 100 | 65 | 100 | 100 | 85 | 70 | 66 | 65 | 100 | 20 | 63 | 100 | 94 | 62 | 100 | 100 | 86 | 82 | 100
CC1=C(C(=O)Nc2ccc3[nH]ncc3c2)C(c2ccc(Cl)c(Cl)c2)CC(=O)N1 (centres unmarked) [GSK299115A] | 67 | 97 | 100 | 85 | 98 | 82 | 45 | 60 | 56 | 100 | 100 | 91 | 100 | 67 | 69 | 75 | 82 | 100 | 70 | 92
CCS(=O)(=O)c1ccc(OC)c(Nc2ncc(-c3cccc(F)c3)o2)c1 [GW621970X] | 100 | 91 | 100 | 100 | 100 | 75 | 100 | 89 | 100 | 97 | 100 | 16 | 95 | 64 | 100 | 100 | 73 | 91 | 100 | 100
COc1cc(C=NNc2ncnc3c2cnn3-c2ccccc2)ccc1O [GW513184X] | 100 | 100 | 48 | 84 | 100 | 100 | 33 | 96 | 59 | 60 | 25 | 16 | 40 | 20 | 100 | 100 | 65 | 77 | 100 | 54
CN1CCN(C(=O)c2ccc(NC(=O)Nc3ccc(N(C)c4ccnc(Nc5ccc(CS(C)(=O)=O)cc5)n4)cc3)cc2)CC1.Cl [GW830263A] | 82 | 87 | 28 | 78 | 100 | 67 | 0 | 0.4 | 0.2 | 9.7 | 2.4 | 87 | 32 | 1.1 | 56 | 59 | 85 | 89 | 95 | 100
COC(=O)Nc1nc2ccc(Oc3ccc(NC(=O)Nc4cc(C(F)(F)F)ccc4F)cc3)cc2s1.Cl [GW693917A] | 69 | 82 | 85 | 100 | 100 | 64 | 71 | 13 | 50 | 6 | 75 | 61 | 89 | 80 | 99 | 100 | 17 | 30 | 96 | 100
COc1cc(/C=N/Nc2ncnc3[nH]ncc23)ccc1O [GW578748X] | 79 | 54 | 21 | 100 | 100 | 75 | 41 | 56 | 58 | 65 | 53 | 32 | 100 | 22 | 9.6 | 89 | 26 | 35 | 80 | 100
CC(C)COC(=O)c1ccc2c(c1)/C(=C/Nc1ccc(S(N)(=O)=O)cc1)C(=O)N2 [GW416981X] | 100 | 92 | 44 | 97 | 100 | 85 | 66 | 65 | 35 | 100 | 27 | 100 | 100 | 96 | 30 | 100 | 97 | 100 | 100 | 100
